# A number with no mark means an inactive call. Results filed as inconclusive are left out. Entries that show only a call come without a potency. The source made the active and inactive calls. Unless noted, the call rests on the fitted dose curve; in most records, active means well fitted curve in the direction sought with a large enough effect in the repeat runs; inconclusive means weak or mixed curves; inactive means no such curve, though single readings can be large; an effect the other way counts as inactive or inconclusive.
# Experiments:
# [1] = qHTS assay for small molecule agonists of the p53 signaling pathway - cell viability (AID 651633; calls by dose curve; further: nearly all actives have a fitted effect of over 30% in size; further: potency means the concentration at half of the fitted maximal effect)
# Outline: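 p53RE-bla cells were treated with compound for 16 hours at 37 C. Cytotoxicity was then measured as CellTiter-Glo luminescence after 30 min at room temperature.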
# [2] = qHTS assay for small molecules that induce genotoxicity in human embryonic kidney cells expressing luciferase-tagged ATAD5 - cell viability (AID 651634; calls by dose curve; further: nearly all actives have a fitted effect of over 25% in size)
# Outline: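 Here HEK293T cells with the ATAD5 luciferase reporter are incubated with test compounds for 15.5 hr, and cytotoxicity is then gauged by measuring protease activity in live cells using fluorescence.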
# [3] = qHTS assay for small molecule disruptors of the mitochondrial membrane potential - cell viability (AID 720634; calls by dose curve;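 further: human HepG2 liver cancer cells; series mostly up to about 83 µM; nearly all actives have a fitted effect of over 20% in size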)
# Outline: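 Viability of HepG2 cells is scored from ATP content by luminescence; cells are exposed to compound for 1 hr at 37 C and 5% CO2, then dosed with m-MPI dye before the CellTiter-Glo reagent.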
# [4] = qHTS assay for small molecule disruptors of the mitochondrial membrane potential (AID 720635); further: potency means the concentration at half of the fitted maximal effect
# Outline: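 HepG2 cells exposed to compound 1 hr at 37C, then Mito-MPS dye 30 min. Ratio read of aggregate (540/590 nm) versus monomer (490/535 nm) fluorescence.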
# [5] = qHTS assay to test for compound auto fluorescence at 590 nm (red) in HepG2 cells (AID 720674)
# Outline: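 Seeding: 2,000 HepG2 cells/well, MEM/10% FBS, overnight 37 C. Dosing: compound vs DMSO. Incubation: 1 hr, 37 C, 5% CO2. Read: fluorescence 540 ex/590 em, Rose Bengal sodium as red reference.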
# [6] = qHTS assay to test for compound auto fluorescence at 535 nm (green) in HepG2 cells (AID 720675)
# [7] = qHTS assay to test for compound auto fluorescence at 460 nm (blue) in HEK293 cells (AID 720678)
# Outline: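 Blue-channel (Ex/Em 405/460 nm) intensity measured in HEK293 cultures after overnight compound exposure at 37C; signal expressed relative to triamterene. Cells plated 2,000 per well in 10% dialyzed FBS medium and allowed 4-5 hr to attach.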
# [8] = qHTS assay to test for compound auto fluorescence at 590 nm (red) in HEK293 cells (AID 720679)
# Outline: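 Red-channel autofluorescence (Ex/Em 540/590 nm; Rose Bengal sodium reference) was measured after overnight 37C, 5% CO2 exposure of attached HEK293 cells, 2,000 per well in medium with 10% dialyzed FBS.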
# [9] = qHTS assay to test for compound auto fluorescence at 535 nm (green) in HEK293 cells (AID 720680)
# [10] = qHTS assay to test for compound auto fluorescence at 460 nm (blue) in HEK293 cell free culture (AID 720681)
# Outline: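 Compounds were added to cell-free DMEM with 10% FBS and fluorescence read directly. The blue channel used 405 nm excitation and 460 nm emission, with triamterene as the reference fluorophore.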
# [11] = qHTS assay to test for compound auto fluorescence at 535 nm (green) in HEK293 cell free culture (AID 720682)
# Outline: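 DMEM + 10% FBS, cell-free; cpd or DMSO pinned in; Ex485/Em535 read; output as fluorescein-equivalent signal.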
# [12] = qHTS assay to test for compound auto fluorescence at 590 nm (red) in HEK293 cell free culture (AID 720683)
# Outline: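 Cell-free wells of DMEM with 10% FBS received compound, and intrinsic fluorescence was read at excitation/emission 540/590 nm. Values expressed as equivalence to Rose Bengal sodium.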
# [13] = qHTS assay to test for compound auto fluorescence at 590 nm (red) in HepG2 cell free culture (AID 720684)
# Outline: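 Rose Bengal sodium served as the reference for red signal. Test compounds were dispensed into serum-containing MEM (10% FBS) without cells, and plates were read at 540/590 nm.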
# [14] = qHTS assay to test for compound auto fluorescence at 460 nm (blue) in HepG2 cell free culture (AID 720685)
# Outline: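 Cell-free plates of MEM plus 10% FBS received 23 nL compound or DMSO vehicle; blue-channel (405/460 nm) intensity scored against triamterene as reference fluorophore.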
# [15] = qHTS assay to test for compound auto fluorescence at 535 nm (green) in HepG2 cell free culture (AID 720686)
# [16] = qHTS assay to test for compound auto fluorescence at 460 nm (blue) in HepG2 cells (AID 720687)
# Outline: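 HepG2 cells in MEM with 10% FBS, attached overnight at 37 C, were exposed to compound or DMSO for 1 hr at 37 C, 5% CO2. Blue fluorescence was read at 405/460 nm, with triamterene as reference fluorophore.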
# [17] = target: Glucocorticoid receptor (Homo sapiens) (UniProt P04150); experiment: qHTS assay to identify small molecule agonists of the glucocorticoid receptor (GR) signaling pathway (AID 720691; active means well fitted activation curve with a large enough effect in the signal ratio in the repeat runs, not every such curve was filed as active; the % refers to the signal ratio)
# Outline: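 Compounds in DMSO, alongside positive controls, were added to GR-bla HeLa reporter cells and incubated 18 h at 37 C; GRE-driven beta-lactamase was detected by fluorescence after 2 h with FRET substrate at room temperature.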
# [18] = target: Glucocorticoid receptor (Homo sapiens) (UniProt P04150); experiment: qHTS assay to identify small molecule antagonists of the glucocorticoid receptor (GR) signaling pathway (AID 720692; active means well fitted inhibition curve with a large enough effect in the signal ratio in the repeat runs, not every such curve was filed as active; the % refers to the signal ratio)
# Outline: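 In a 1536-well cell format, compounds were added 4 h after seeding GR-bla HeLa cells, together with dexamethasone at 5 nM final; reporter activity was measured by FRET-substrate fluorescence following 18 h at 37 C.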
# [19] = qHTS assay for small molecules that induce genotoxicity in human embryonic kidney cells expressing luciferase-tagged ATAD5 (AID 651632); further: nearly all actives have a fitted effect of over 15% in size
# Outline: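 DMSO vehicle served as the control. HEK293T reporter cells, 16 hr at 37C, then 30 min Amplite at room temperature; ATAD5 induction is measured as luciferase activity.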
# Sequence of Glucocorticoid receptor (Homo sapiens) (P04150 whole entry, looked up): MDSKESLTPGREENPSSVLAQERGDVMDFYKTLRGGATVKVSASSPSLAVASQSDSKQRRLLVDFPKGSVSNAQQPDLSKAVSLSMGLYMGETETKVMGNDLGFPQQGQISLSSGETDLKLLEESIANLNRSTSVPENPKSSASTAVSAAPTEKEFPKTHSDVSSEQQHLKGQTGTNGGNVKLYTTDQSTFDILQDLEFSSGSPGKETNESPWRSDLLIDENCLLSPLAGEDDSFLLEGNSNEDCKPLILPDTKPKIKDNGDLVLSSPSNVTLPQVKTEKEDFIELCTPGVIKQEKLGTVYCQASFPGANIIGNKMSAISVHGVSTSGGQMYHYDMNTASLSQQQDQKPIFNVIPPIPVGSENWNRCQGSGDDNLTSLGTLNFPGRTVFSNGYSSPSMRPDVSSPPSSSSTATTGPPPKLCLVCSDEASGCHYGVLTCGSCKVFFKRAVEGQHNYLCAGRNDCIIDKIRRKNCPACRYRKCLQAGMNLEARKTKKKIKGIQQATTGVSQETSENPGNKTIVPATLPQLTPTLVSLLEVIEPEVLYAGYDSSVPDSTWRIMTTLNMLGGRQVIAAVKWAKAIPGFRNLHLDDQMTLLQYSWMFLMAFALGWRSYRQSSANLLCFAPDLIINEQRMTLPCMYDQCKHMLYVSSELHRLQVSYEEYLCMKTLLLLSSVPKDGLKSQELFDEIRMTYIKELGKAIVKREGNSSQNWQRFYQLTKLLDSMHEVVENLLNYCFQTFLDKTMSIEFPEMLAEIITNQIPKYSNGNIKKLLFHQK
structure (smiles),measurement,setting,value
CC[C@H](NC(=O)c1cc(F)ccc1NS(=O)(=O)c1cccc2cccnc12)c1ccccc1,Potency,[1],inactive
same,Potency,[2],inactive
same,Potency,[3],inactive
same,Potency,[4],2.05 µM (active)
same,outcome,[5],inactive
same,outcome,[6],inactive
same,Potency,[7],inactive
same,outcome,[8],inactive
same,outcome,[9],inactive
same,Potency,[10],inactive
same,outcome,[11],inactive
same,outcome,[12],inactive
same,outcome,[13],inactive
same,Potency,[14],inactive
same,outcome,[15],inactive
same,Potency,[16],inactive
CCCCCCCCCCCCCCC[C@H](O)[C@@H](N)CO,Potency,[2],inactive
same,outcome,[5],inactive
same,outcome,[6],inactive
same,Potency,[7],inactive
same,outcome,[9],inactive
same,Potency,[10],inactive
same,outcome,[11],inactive
same,outcome,[12],inactive
same,outcome,[13],inactive
same,Potency,[14],inactive
same,outcome,[15],inactive
same,Potency,[16],inactive
same,Potency,[17],inactive
Nc1nccs1,Potency,[1],inactive
same,Potency,[2],inactive
same,Potency,[3],inactive
same,Potency,[4],inactive
same,outcome,[5],inactive
same,outcome,[6],inactive
same,Potency,[7],inactive
same,outcome,[9],inactive
same,outcome,[11],inactive
same,outcome,[12],inactive
same,outcome,[13],inactive
same,Potency,[14],inactive
same,outcome,[15],inactive
same,Potency,[16],inactive
same,Potency,[17],inactive
same,Potency,[18],inactive
CSc1ccc(Oc2ccc(S(N)(=O)=O)cc2CN(C)C)cc1C,outcome,[5],inactive
same,outcome,[6],inactive
same,outcome,[8],inactive
same,outcome,[9],inactive
same,Potency,[10],inactive
same,outcome,[11],inactive
same,outcome,[12],inactive
same,outcome,[13],inactive
same,Potency,[14],inactive
same,outcome,[15],inactive
same,Potency,[16],inactive
same,Potency,[17],inactive
same,Potency,[18],inactive
N#C[C@@H]1C[C@@H]2C[C@@H]2N1C(=O)[C@@H](N)C12CC3CC(CC(O)(C3)C1)C2,Potency,[1],inactive
same,Potency,[4],inactive
same,outcome,[5],inactive
same,outcome,[6],inactive
same,Potency,[7],inactive
same,outcome,[8],inactive
same,outcome,[9],inactive
same,Potency,[10],inactive
same,outcome,[11],inactive
same,outcome,[12],inactive
same,outcome,[13],inactive
same,Potency,[14],inactive
same,outcome,[15],inactive
same,Potency,[16],inactive
same,Potency,[17],inactive
COc1cc2c(N3CCN(C(=O)Nc4ccc(OC(C)C)cc4)CC3)ncnc2cc1OCCCN1CCCCC1,Potency,[1],5.31 µM (active)
same,Potency,[3],inactive
same,outcome,[5],inactive
same,outcome,[6],inactive
same,Potency,[7],inactive
same,outcome,[8],inactive
same,outcome,[9],inactive
same,outcome,[11],inactive
same,outcome,[12],inactive
same,outcome,[13],inactive
same,Potency,[14],inactive
same,outcome,[15],inactive
same,Potency,[16],inactive
same,Potency,[17],inactive
CC(CCc1ccc2c(c1)OCO2)NN (configuration not stated),Potency,[19],inactive
same,Potency,[3],inactive
same,outcome,[6],inactive
same,outcome,[8],inactive
same,outcome,[9],inactive
same,Potency,[10],inactive
same,outcome,[11],inactive
same,outcome,[12],inactive
same,outcome,[13],inactive
same,Potency,[14],inactive
same,outcome,[15],inactive
same,Potency,[16],inactive
same,Potency,[17],inactive
same,Potency,[18],inactive
Cc1nccn1-c1ccc(Sc2cccc(C3(C(N)=O)CCOCC3)c2)cc1,Potency,[1],inactive
same,Potency,[2],inactive
same,Potency,[3],inactive
same,Potency,[4],inactive
same,outcome,[6],inactive
same,Potency,[7],inactive
same,outcome,[9],inactive
same,Potency,[10],inactive
same,outcome,[11],inactive
same,outcome,[12],inactive
same,outcome,[13],inactive
same,Potency,[14],inactive
same,outcome,[15],inactive
same,Potency,[16],inactive
same,Potency,[17],inactive
CCCc1c(OCCCOc2ccc(OCC(=O)O)cc2)ccc(C(C)=O)c1O,Potency,[19],inactive
same,outcome,[5],inactive
same,outcome,[6],inactive
same,Potency,[7],inactive
same,outcome,[8],inactive
same,outcome,[9],inactive
same,Potency,[10],inactive
same,outcome,[11],inactive
same,outcome,[12],inactive
same,outcome,[13],inactive
same,Potency,[14],inactive
same,outcome,[15],inactive
same,Potency,[16],inactive
same,Potency,[17],inactive
CCCCN(CCCC)CCCOC(=O)c1ccc(N)cc1,Potency,[1],inactive
same,Potency,[2],inactive
same,Potency,[3],inactive
same,"fluorescence, % of fluorescein control",[6],0.038% [at 18.6 µM]
same,"fluorescence, % of triamterene",[7],-0.0222% [at 18.6 µM]
same,"fluorescence, % of fluorescent control",[8],0.141% [at 18.6 µM]
same,"fluorescence, % of fluorescein",[9],0.0466% [at 18.6 µM]
same,"fluorescence, % of fluorescent control",[10],-0.0006% [at 18.6 µM]
same,activity change,[11],-0.0464% [at 18.6 µM]
same,"fluorescence, % of fluorescent control",[12],0.0804% [at 18.6 µM]
same,"fluorescence, % of Rose Bengal",[13],0.0643% [at 18.6 µM]
same,"fluorescence, % of fluorescent control",[14],0.138% [at 18.6 µM]
same,"fluorescence, % of fluorescein control",[15],-0.0572% [at 18.6 µM]
same,"fluorescence, % of fluorescent control",[16],-0.0696% [at 18.6 µM]
same,Potency,[17],inactive
same,Potency,[18],inactive
O=C(c1ccc(O)cc1)c1ccc(Cl)cc1,Potency,[1],inactive
same,Potency,[2],inactive
same,Potency,[4],15.7 µM (active)
same,outcome,[5],inactive
same,outcome,[6],inactive
same,Potency,[7],inactive
same,outcome,[8],inactive
same,outcome,[9],inactive
same,Potency,[10],inactive
same,outcome,[11],inactive
same,outcome,[12],inactive
same,outcome,[13],inactive
same,Potency,[14],inactive
same,outcome,[15],inactive
same,Potency,[16],inactive
same,Potency,[17],inactive
